Consider 32 molecules from PubChem BioAssay.

Values without a mark were called inactive. Active and inactive are the calls of the source.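 Rule for the calls, unless noted: active = compounds lowering colon cancer cell viability after pretreatment blocking the GSK3B kinase; inactive = the rest.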

The first assay is described as follows: growth inhibition of GSK3B-pretreated HCT116 cells – cell-based, CellTiter-Glo, 0.2 to 20 µM (AID 1117336). The note with it: HCT116 viability after GSK3B inhibitor, at 20 µM, stronger effect = higher value. A general note: In ATP-based viability assays light output follows the ATP content of the culture.
Regarding `CCO[C@H](Cc1ccc(OCCc2ccc(OS(C)(=O)=O)cc2)cc1)C(=O)O`, the viability decrease was 8.6%.

Consider `O=C(CCCN1CCC(O)(c2ccc(Cl)cc2)CC1)c1ccc(F)cc1`, for which the viability decrease is 75.7% (active).

Turning to `COc1ccc2c(c1)C(=O)N(CCc1ccc(S(=O)(=O)NC(=O)NC3CCCCC3)cc1)C(=O)C2(C)C`, the viability decrease was 87.4% (active).

Consider `CC12CCC(CC1)C(C)(C)O2`, for which the viability decrease was 4.1%.

Turning to `C[C@@H](c1ncncc1F)C(O)(Cn1cncn1)c1ccc(F)cc1F` (some centres undefined), the viability decrease was -3.3%.

Consider `CC(C)(C)NCC(O)c1ccc(O)c(CO)c1` (centres undefined), for which the viability decrease is -1.7%.

For `CCN(CC)CCOc1ccc(Cc2ccccc2)cc1`, the viability decrease is 67.3% (active).

For the molecule `COc1ccc2cc([C@H](C)C(=O)O)ccc2c1`, the viability decrease was -21%.

Regarding `COc1c2occc2cc2ccc(=O)oc12`, the viability decrease is -33.7%.

`NC(=O)c1cccnc1`: the viability decrease is 7%.

Consider `COCCOCC(OC)OC`, for which the viability decrease was 0.6%.

With `CN/C(=C\[N+](=O)[O-])NCCSCc1ccc(CN(C)C)o1`, the viability decrease was -7.5%.

For `CO[C@]1(NC(=O)CSC(F)F)C(=O)N2C(C(=O)O)=C(CSc3nnnn3CCO)CO[C@H]21`, the viability decrease is 11.4%.

With `CNCCCN1c2ccccc2CCc2ccccc21`, the viability decrease is -17.7%.

Turning to `CN1C(=O)CC[C@H]1c1cccnc1`, the viability decrease was 22.7%.

In the case of `CCCC(=O)Nc1ccc(OCC(O)CNC(C)C)c(C(C)=O)c1` (centres undefined), the viability decrease was -32%.

Turning to `O=C(O)CCc1nc(-c2ccccc2)c(-c2ccccc2)o1`, the viability decrease is -61.8%.

With `CC(C)OC(=O)C(C)(C)Oc1ccc(C(=O)c2ccc(Cl)cc2)cc1`, the viability decrease is 81.1% (active).

Turning to `O=C(O)C1CCC1`, the viability decrease was -0.7%.

Regarding `CCN(CC)CC(=O)Nc1c(C)cc(C)cc1C`, the viability decrease was -7.6%.

Regarding `CC(C(=O)O)c1cccc(C(=O)c2ccccc2)c1` (centres undefined), the viability decrease was 9.9%.

With `CN1CCN(C2=Nc3cc(Cl)ccc3Nc3ccccc32)CC1`, the viability decrease was 17.2%.

Consider `Oc1ccc(O)cc1`, for which the viability decrease was 45.2%.

Consider `COC(=O)C1=C(C)NC(C)=C(C(=O)OC)C1c1ccccc1[N+](=O)[O-]`, for which the viability decrease is 77.9% (active).

The nature of a further assay: inhibition of endothelial tube formation, primary screen, imaging, VEGF stimulated, CD31 staining, tube area, NPC library (AID 1117340;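 active = compound that reduces growth-factor-driven endothelial tube area in a mixed cell culture, no cutoff stated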). The note with it: VEGF-stimulated ADSC/ECFC co-culture, at 10 µM, stronger effect = higher value.
`CC(C)NCC(O)COc1cccc2[nH]ccc12` (centres undefined): the tube area decrease is 0%.

Turning to `CCn1cc(C(=O)O)c(=O)c2ccc(C)nc21`, the tube area decrease is 2%.

Turning to `CN(C)C(=O)C(CCN1CCC(O)(c2ccc(Cl)cc2)CC1)(c1ccccc1)c1ccccc1`, the tube area decrease is 11.7%.

Regarding `Cc1cc(NS(=O)(=O)c2ccc(N)cc2)no1`, the tube area decrease is 1.9%.

`CC(C)(C)NC(=O)[C@@H]1C[C@@H]2CCCC[C@H]2CN1C[C@@H](O)[C@H](Cc1ccccc1)NC(=O)[C@H](CC(N)=O)NC(=O)c1ccc2ccccc2n1`: the tube area decrease was 29.6%.

For the molecule `O=C1CN(/N=C/c2ccc([N+](=O)[O-])o2)C(=O)N1`, the tube area decrease was -36%.

As to `COc1cc(Cc2cnc(N)nc2N)cc(OC)c1OC`, the tube area decrease was 2%.

Regarding `COC(=O)C1=C(C)NC(C)=C(C(=O)OCCN(C)Cc2ccccc2)C1c1cccc([N+](=O)[O-])c1` (centres undefined), the tube area decrease was 14.2%.

On to `O=C(CCCN1CCC(O)(c2ccc(Cl)cc2)CC1)c1ccc(F)cc1`, for which the tube area decrease is -3.9%.

`C[C@@H](c1ncncc1F)C(O)(Cn1cncn1)c1ccc(F)cc1F` (some centres undefined): the tube area decrease is -5.2%.

Turning to `CC(C)(C)NCC(O)c1ccc(O)c(CO)c1` (centres undefined), the tube area decrease was -7.8%.

`COc1ccc2cc([C@H](C)C(=O)O)ccc2c1`: the tube area decrease is 16.3%.

`COc1c2occc2cc2ccc(=O)oc12`: the tube area decrease is 3.8%.

On to `NC(=O)c1cccnc1`, for which the tube area decrease was -7.9%.

`CN/C(=C\[N+](=O)[O-])NCCSCc1ccc(CN(C)C)o1`: the tube area decrease is 7%.

Turning to `CO[C@]1(NC(=O)CSC(F)F)C(=O)N2C(C(=O)O)=C(CSc3nnnn3CCO)CO[C@H]21`, the tube area decrease was 7.5%.

Take `CNCCCN1c2ccccc2CCc2ccccc21`: the tube area decrease is 12.6%.

On to `CCCC(=O)Nc1ccc(OCC(O)CNC(C)C)c(C(C)=O)c1` (centres undefined), for which the tube area decrease is 13.3%.

Consider `O=C(O)CCc1nc(-c2ccccc2)c(-c2ccccc2)o1`, for which the tube area decrease is -17.6%.

As to `CCN(CC)CC(=O)Nc1c(C)cc(C)cc1C`, the tube area decrease is 7.2%.

With `CC(C(=O)O)c1cccc(C(=O)c2ccccc2)c1` (centres undefined), the tube area decrease was -21.2%.

For the molecule `CN1CCN(C2=Nc3cc(Cl)ccc3Nc3ccccc32)CC1`, the tube area decrease is -0.2%.

With `COC(=O)C1=C(C)NC(C)=C(C(=O)OC)C1c1ccccc1[N+](=O)[O-]`, the tube area decrease is 1.2%.

The next assay is described as follows: glucagon-like peptide 1 release enhancers, primary assay, NCI-H716 cell line, NPC library (AID 1117341;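 active = compound raises GLP1 secretion from the human gut endocrine cells, with no numeric limit stated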; note: reference of the scale not given here). The note with it: NCI-H716 cells, at 10 µM, stronger effect = higher value.
Take `CC(C)NCC(O)COc1cccc2[nH]ccc12` (centres undefined): the GLP1 secretion stimulation was 1.4%.

For `CCn1cc(C(=O)O)c(=O)c2ccc(C)nc21`, the GLP1 secretion stimulation was 3.3%.

For `CN(C)C(=O)C(CCN1CCC(O)(c2ccc(Cl)cc2)CC1)(c1ccccc1)c1ccccc1`, the GLP1 secretion stimulation is 2.9%.

For `Cc1cc(NS(=O)(=O)c2ccc(N)cc2)no1`, the GLP1 secretion stimulation was 1.9%.

For the molecule `CC(C)(C)NC(=O)[C@@H]1C[C@@H]2CCCC[C@H]2CN1C[C@@H](O)[C@H](Cc1ccccc1)NC(=O)[C@H](CC(N)=O)NC(=O)c1ccc2ccccc2n1`, the GLP1 secretion stimulation is -3.7%.

As to `O=C1CN(/N=C/c2ccc([N+](=O)[O-])o2)C(=O)N1`, the GLP1 secretion stimulation is -0.3%.

In the case of `COc1cc(Cc2cnc(N)nc2N)cc(OC)c1OC`, the GLP1 secretion stimulation is 4.6%.

`COC(=O)C1=C(C)NC(C)=C(C(=O)OCCN(C)Cc2ccccc2)C1c1cccc([N+](=O)[O-])c1` (centres undefined): the GLP1 secretion stimulation is -2.4%.

Consider `O=C(CCCN1CCC(O)(c2ccc(Cl)cc2)CC1)c1ccc(F)cc1`, for which the GLP1 secretion stimulation is 7.5%.

Consider `C[C@@H](c1ncncc1F)C(O)(Cn1cncn1)c1ccc(F)cc1F` (some centres undefined), for which the GLP1 secretion stimulation is -0.7%.

Take `CC(C)(C)NCC(O)c1ccc(O)c(CO)c1` (centres undefined): the GLP1 secretion stimulation was -1.8%.

Take `COc1ccc2cc([C@H](C)C(=O)O)ccc2c1`: the GLP1 secretion stimulation is -1.7%.

As for `COc1c2occc2cc2ccc(=O)oc12`, the GLP1 secretion stimulation is 2%.

For `CN/C(=C\[N+](=O)[O-])NCCSCc1ccc(CN(C)C)o1`, the GLP1 secretion stimulation was -1.4%.

As to `CO[C@]1(NC(=O)CSC(F)F)C(=O)N2C(C(=O)O)=C(CSc3nnnn3CCO)CO[C@H]21`, the GLP1 secretion stimulation was 4%.

As to `CNCCCN1c2ccccc2CCc2ccccc21`, the GLP1 secretion stimulation was 5.9%.

Turning to `CCCC(=O)Nc1ccc(OCC(O)CNC(C)C)c(C(C)=O)c1` (centres undefined), the GLP1 secretion stimulation is 0.9%.

With `O=C(O)CCc1nc(-c2ccccc2)c(-c2ccccc2)o1`, the GLP1 secretion stimulation was 2.2%.

As for `CCN(CC)CC(=O)Nc1c(C)cc(C)cc1C`, the GLP1 secretion stimulation was -3.6%.

For the molecule `CC(C(=O)O)c1cccc(C(=O)c2ccccc2)c1` (centres undefined), the GLP1 secretion stimulation is 1.2%.

Take `CN1CCN(C2=Nc3cc(Cl)ccc3Nc3ccccc32)CC1`: the GLP1 secretion stimulation was 7.2%.

For `COC(=O)C1=C(C)NC(C)=C(C(=O)OC)C1c1ccccc1[N+](=O)[O-]`, the GLP1 secretion stimulation was 4.4%.
